# Values joined by “and” are separate entries in the source; they are usually repeats but may differ in a detail not shown here. Equal values may be shown once. In all, about 75,000 compounds went through this assay and about 20 (0.03%) were called active. Roughly 1% stayed inconclusive and do not appear here. Not all results are given here. Values without a mark were called inactive. The call rests on the fitted dose curve; in most records, active means well fitted inhibition curve with a large enough effect; inconclusive means small, poorly fitted or top-dose-only effect; inactive means flat fitted curve, though single readings scatter. Square brackets hold non-standard residues; d marks the D form. Side chains are listed from the residue outwards. Peptide text beside a SMILES is read from it. * marks the point of attachment. X1 = CCC(C)C(N)C1=NC(C(=O)*)CS1; Orn = NCCC[CH](N)C(=O)O
# Target: Caspase-1 (Homo sapiens) (UniProt P29466)
# Experiment: qHTS Assay for Allosteric/Competitive Inhibitors of Caspase-1;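 further: plate controls were vehicle for no effect and no substrate for full effect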
# Conditions: Caspase-1 enzyme, Ac-WEHD-AFC fluorogenic rate; series mostly up to 57.5 µM; activity change, negative = inhibition: at the top concentration
# Source text: NIH Molecular Libraries Screening Centers Network [MLSCN]
# NIH Chemical Genomics Center [NCGC]
# PI Name: Dr. James Wells,
# Dr. Enrique Perez-Paya, Dr.Janice Williams, Dr. Dennis Wolan, a person
# The caspases (Cysteine Aspartyl Protease) comprise a related family of 14 dimeric proteases that are critical mediators of apoptosis (programmed cell death) and inflammation. The caspases represent an important class of drug targets for stroke, ischemia, cancer and inflammatory diseases. […] One goal of this project was to identify compounds that act as allosteric inhibitors via stabilizing the procaspase form of the enzyme. Previous work in Well's laboratory has shown that such allosteric inhibitors can be identified and these act by binding at the dimer interface of enzyme (Hardy, Lam et al., 2004).
# The biochemical assay was configured using purified caspase 1 at a high enzyme concentration to promote formation of the homodimers and thus facilitate the identification of allosteric inhibitors. The overall goal was to identify reversible inhibitors with better drug-like properties than the currently available set of aspartyl-containing peptidomimetics that covalently bind the active site. Caspase 1 was assayed using the profluorescent substrate Ac-WEHD-AFC. After initiation of the assay with substrate the plates were rapidly read using an automated robotic system (Kalypsys, Inc.) to maintain consistent timing. A kinetic mode of detection was used where the initial rate was collected (estimated final product formation was ~10%). Compounds were screened as a concentration-titration series that ranged from 57 uM to 0.7 nM. Below is the protocol used for caspase 1.
# NCGC Assay Protocol Summary:
# Caspase 1 was prepared in buffer (50 mM HEPES pH 7.5, 50 mM KCl, 200 mM NaCl, 10 mM DTT, 0.1% CHAPS) at a concentration of 66.6 nM and 3 uL was dispensed to all wells using black solid Kalypsys 1536-well plates. 20 nL of DMSO containing compounds was added using a pin-tool (Kalypsys Inc.) to columns 5-48. Then 20 nL of DMSO solution from a control plate was added to columns 1-4. Controls were: Column 1, 16 point titration with each concentration in duplicate (1:1 dilutions in DMSO; final starting concentration was 57 uM) of the caspase 1 inhibitor Ac-WEHD-CHO (Alexis Biochemicals); Column 2, a 16 point titration with each concentration in duplicate of the free AFC fluorophore prepared in DMSO (Alexis Biochemicals), final starting was 40 uM; Column 3 neutral (DMSO only) control; Column 4: DMSO alone, to serve as a negative control (no substrate was added). Then 1 uL of 20 uM the substrate Ac-WEHD-AFC (Alexis Biochemicals) prepared in the same buffer was dispensed to all wells except columns 2 and 4 and the plates were immediately transferred (< 1 min) to the Viewlux. The plates were then exposed using 405 nm excitation/520 nm emission filters for 4 sec and read at 20 sec intervals for 3 min. Final enzyme concentration was 50 nM and the final substrate concentration was 5 uM.
# Concentration-response curves were fitted to the data calculated from slope of the linear regression of fluorescent intensity versus time (the rate). The concentration-effect curves were then classified based on curve quality (r2), response magnitude and degree of measured activity. […] Inconclusive compounds had appreciable concentration-dependent effects on both the measured rate and the interpolated basal fluorescence intensity at the start of the reaction but where the basal fluorescent intensity was marginal (e.g. < 10-fold). Inconclusive compounds also encompass highly fluorescent compounds (>100-fold increases in fluorescent intensities values relative to controls) where artificial concentration-dependent decreases in the rate occurred at high compound concentrations due to fluorescent interferences.
# Keywords: Caspase 1, proteases, profluorescent, MLSMR, MLSCN, NIH Roadmap, qHTS, NCGC
row,SMILES,"activity change, negative = inhibition"
1,COC(=O)[C@@H]1CC[C@H](C)[C@@H](c2ccc(C)cc2)N1C(=O)c1ccc(/C=N\O[C@@H](C)c2cn([C@H](CO)Cc3ccccc3)nn2)cc1,-0.293% [at 11.5 µM] and 3.03% [at 11.5 µM]
2,CO[C@H]1COC(=O)[C@@H](OCc2ccccc2)/C=C\[C@H](C)[C@@H](OC)COC(=O)[C@H](OCc2ccccc2)/C=C\[C@@H]1C,-1.1% [at 11.5 µM]
3,CCOC(=O)N1CCN(C(=O)c2cn(C)c3ccc(S(=O)(=O)N4CCCC4)cc3c2=O)CC1,1.44%
4,COC(=O)[C@@H]1C[C@@]2(O)[C@@H](O)[C@@H](O)[C@@H](O)C[C@H]2N1Cc1ccc(C)s1,-0.674%
5,C/C(Cl)=C\Cn1c(Nc2cccc(C)c2)nc2c1c(=O)n(C)c(=O)n2C,1.24%
6,CC(C)[C@H]1CC[C@@H](C)C[C@H]1O,-4.11%
7,CCC(=O)Nc1nc(OC)cc(OC)n1,-0.774%
8,Nc1nc2c(nc(Cl)n2C2OC(CO)C(O)C2O)c(=O)[nH]1 (centres undefined),-0.0059%
9,CC(=O)OCC(=O)[C@@]1(O)CCC2C3CCC4=CC(=O)CC[C@@]4(C)[C@]3(F)C(O)C[C@]21C (some centres undefined),1.49%
10,O=c1c(O)c(-c2ccc(O)cc2)oc2ccccc12,1.6%
11,C=CCn1c(SCc2cc(C(=O)OC)c(C)o2)nnc1-c1ccncc1,-3.64%
12,C[C@@H](c1ccccc1)N1C(=O)[C@H]2[C@H]3[C@H](O)[C@H](O)C/C(=N/OC[C@@H](O)COCc4ccco4)[C@@H]3CC[C@@H]2C1=O,-0.613% [at 11.5 µM]
13,CCCCCCCCCCCCCCCC(=O)OC/C=C(C)/C=C/C=C(C)/C=C/C1=C(C)CCCC1(C)C,0.363%
14,Cn1c(N)c(C(=O)COC(=O)c2cc(C(F)(F)F)nc3c(C(F)(F)F)cccc23)c(=O)n(C)c1=O,-3.83%
15,COc1cccc([C@H](O)Cn2cc(-c3ccc(CON=C(C)C)cc3)nn2)c1,-1.21% [at 11.5 µM]
16,CC1(C)OC2CC3C4CCC5=CC(=O)CCC5(C)C4(F)C(O)CC3(C)[C@]2(C(=O)CCl)O1 (some centres undefined),-2%
17,CC(C)c1ccc(OCC(O)Cn2cnc3ccccc32)cc1 (centres undefined),-1.04%
18,CCC(C)C(N)C1=NC(C(=O)NC(CC(C)C)C(=O)NC(CCC(=O)O)C(=O)NC(C(=O)NCCCCC2NC(=O)C(CC(N)=O)NC(=O)C(CC(=O)O)NC(=O)C(Cc3cnc[nH]3)NC(=O)C(Cc3ccccc3)NC(=O)C(C(C)CC)NC(=O)C(CCCN)NC2=O)C(C)CC)CS1 (stereo not drawn) (cyclo(DNK([Ile-Glu-Leu-X1])[Orn]IFH); configuration not given here),-2.89%
19,COC(=O)[C@@H]1C[C@@]2(O)[C@H](O)[C@H](O)[C@H](O)C[C@H]2N1CC1CCCCC1,-0.903%
20,CCCN1[C@H](C(=O)OC)C[C@@]2(O)[C@@H](O)[C@@H](O)[C@@H](O)C[C@@H]12,-0.752%
21,CCOC(=O)N/N=C1/C[C@@H](O)[C@@H](O)[C@@H]2[C@@H]3C(=O)N(CC)C(=O)[C@H]3CC[C@H]12,0.333% [at 11.5 µM]
22,CSc1nnc2c(n1)OC(c1ccsc1)N(C(C)=O)c1ccccc1-2 (centres undefined),-16%
23,COc1ccc(COC(=O)N/N=C2/C[C@@H](O)[C@@H](O)[C@@H]3[C@@H]4C(=O)N([C@@H](C)c5ccccc5)C(=O)[C@H]4CC[C@@H]23)cc1,-3.18% [at 11.5 µM]
24,C/C=C(/C)C(=O)OC1Cc2c(ccc3ccc(=O)oc23)OC1(C)C (centres undefined),-0.913%
